Holding throughout (experiment): NCI-60 one-dose screen, 48 h (100 = growth as untreated, 0 = no growth, -100 = all killed)
Holding throughout (conditions): 10 µM unless noted

Test [1] has as its system HCT-15 colon.
Test [2] has as its system HT29 colon.
The test system of test [3] is SNB-75 CNS.
Test [4] has as its system SNB-19 CNS.
Test [5] has as its system U251 CNS.
The subject of test [6] is PC-3 prostate.
In test [7] the test system is SK-MEL-5 melanoma.
Test [8] concerns UACC-62 melanoma.
Test [9] concerns LOX IMVI melanoma.
Test [10] has as its system SK-MEL-28 melanoma.
In test [11] the test system is EKVX NSCLC.
For test [12], the system named is SN12C renal.
In test [13] the test system is UO-31 renal.
The test system of test [14] is TK-10 renal.
The test system of test [15] is ACHN renal.
The subject of test [16] is CAKI-1 renal.
Test [17] relates to A498 renal.
The test system of test [18] is CCRF-CEM leukemia.
Test [19] concerns MOLT-4 leukemia.

About 83,000 compounds went through this panel and 20% of them were active in at least one assay; those are over-represented in the sample as a whole.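 In brief: 96-well plates, 48 h treatment, single concentration, percent growth endpoint.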 Values without a mark were called inactive. Calls of active or inactive are those of the source. The calls were made as follows: active = growth percent below 10; inactive = the rest.

With `O=C1Nc2ccccc2SC1C1SC(=S)N(Cc2ccccc2)C1=O` (stereo unspecified), the growth in [1] was 103%; in test [2], 12.9%; in test [3] it was 51.4%; in [4], 107%; in [5], 98.3%; in [6], 88.4%. Moreover, the growth in test [7] was 95.9%; in test [8], 98.5%; in test [9], 86.2%; in [10] it was 58.8%; in test [11], 105%; in [12] it was 99.5%. In addition, the growth was 73.1% in test [13]; 21.8% in test [14]; 108% in test [15]; 78.2% in test [16]; 109% in [17]; 51.1% in test [18]. In addition, the growth in test [19] is 67.3%.

Regarding `CC/C=C/[C@@H]1C=C[C@@H]2CCC[C@H]2[C@@H]1CC[C@H](O)[C@H](C)N`, the growth in test [1] is -73.8% (active); in test [2], 2.11% (active); in test [3] it was 22.4%; in [4], -41.2% (active); in test [5] it was -79.7% (active); in test [6], 30.4%. Besides, the growth in [7] is -92.8% (active); in [8], -42.1% (active); in [9] it was -91.6% (active); in [10], -87.1% (active); in [11], 82.3%; in test [12], 41.1%. For the same molecule, the growth was -80% (active) in test [13]; 8.1% (active) in test [14]; -56.8% (active) in test [15]; -50.6% (active) in test [16]; 82.1% in test [17]; -44% (active) in test [18]. The growth in test [19] was -47.2% (active).

For `O=C(O)CC1Sc2ccccc2NC1=O` (stereo unspecified), the growth in test [1] is 109%; in test [2] it was 129%; in test [3] it was 94%; in [4], 108%; in test [5], 103%; in [6], 92.1%. Also, the growth in test [7] is 175%; in [8], 105%; in test [9], 96.4%; in [10], 126%; in test [11] it was 113%; in test [12], 102%. In addition, the growth was 86.3% in test [13]; 149% in test [14]; 95.5% in test [15]; 72.8% in test [16]; 124% in [17]; 107% in test [18]. In [19], the growth is 92.5%.

In the case of `O=C1CSC(c2ccccc2Cl)N1c1nnc(Cn2cnnc2)o1` (stereo unspecified), the growth in test [1] is 27.6%; in [2] it was 22.2%; in test [3], 50.2%; in [4] it was 64.5%; in test [5], 32.7%; in [6] it was 71.2%. Moreover, the growth in [7] is 23.7%; in test [8], 38.6%; in [9], 62.5%; in test [10] it was 58.7%; in test [11], 60.7%; in test [12], 82%. The growth in test [13] was 66.4%; in test [14], 91.1%; in test [15], 73.6%; in test [17], 75.5%; in [18], 43.4%; in test [19], 20.2%.

With `COC(=O)CCCNC(=O)C(=O)c1c(O)c(O)c(C(C)C)c2cc(C)c(-c3c(C)cc4c(C(C)C)c(O)c(O)c(C(=O)C(=O)NCCCC(=O)OC)c4c3O)c(O)c12`, the growth is 1.55% (active) in [1]; -22.9% (active) in test [2]; 49.6% in test [3]; 22.5% in test [4]; -62.4% (active) in test [5]; 21.4% in test [6]. Besides, the growth was -68.8% (active) in test [7]; -35.6% (active) in [8]; -85.6% (active) in test [9]; 23.5% in test [10]; 2.47% (active) in test [11]; 16.6% in [12]. The growth in test [13] was -5.61% (active); in test [14], 7.48% (active); in [15], 3.45% (active); in test [16] it was 32.7%; in test [17], -7.28% (active); in test [18], 16.1%. Also, the growth in test [19] is 8.94% (active).

On to `Fc1ccc(Nc2ccc3cc(OCCCN4CCOCC4)ccc3n2)cc1F`, for which the growth was 28.7% in test [1]; -6.89% (active) in test [2]; 48.6% in test [3]; 64.9% in test [4]; 41.7% in [5]; 45.2% in test [6]. The growth is 60% in test [7]; -19.8% (active) in test [8]; -46.9% (active) in test [9]; 43.4% in [10]; 61.2% in test [11]; 68.4% in test [12]. Besides, the growth in test [13] was 19.5%; in [14] it was 66.6%; in [15], 67.2%; in [16], 70.7%; in test [17] it was 36.8%; in [18], 75.4%. In addition, in test [19], the growth was 61.9%.

As for `CCNCCNc1cc(-c2ccc(F)cc2)c(C#N)c2nc3ccccc3n12`, the growth in [1] was 23.8%; in test [2], 16.6%; in test [3], 48.4%; in test [4], 79.3%; in test [5], 17.1%; in [6], 42.1%. Further, the growth was -62.9% (active) in [7]; 12.7% in [8]; -77.4% (active) in test [9]; -91% (active) in test [10]; 78.4% in test [11]; 70.9% in test [12]. Moreover, the growth in [13] was 39.9%; in [14], 87.5%; in test [15] it was 9.08% (active); in test [16], 71.2%; in test [17], -9.7% (active); in test [18], 27.1%. Besides, in test [19], the growth was 61.4%.

On to `CCOc1ccc2nc(-c3cccc(OCC(=O)NC(C)C)c3)nc(Nc3ccc(-c4cn[nH]c4)cc3)c2c1`, for which the growth in [1] was 30.8%; in [2], -27.6% (active); in test [3], -62% (active); in test [4], 19.4%; in [5], -33.8% (active); in test [6], 0.124% (active). Moreover, the growth in [7] was -81.1% (active); in [8] it was -6.26% (active); in test [9] it was -10.8% (active); in test [10], -71.4% (active); in test [11], 9.24% (active); in test [12], 18.6%. Further, the growth in test [13] is -13.3% (active); in [14] it was 47.4%; in test [15] it was 7.49% (active); in test [16] it was 27.7%; in test [17] it was 46.7%; in [18] it was 20.4%. Further, the growth in test [19] is 5.6% (active).

Values taken from PubChem BioAssay (NCI).
